Consider nine compounds from PubChem BioAssay (NCI).

SMILES strings stand for the structures. The panel holds about 83,000 compounds, 20% with a hit somewhere; the sample as a whole holds those more often.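 Single-concentration screen, 48 h exposure, 96-well plates. Endpoint: percent growth. Below 10 = active.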 Values without a mark were called inactive. Active and inactive are the calls of the source.

Among the test systems are HCT-15 colon; HT29 colon; SNB-75 CNS; SNB-19 CNS; U251 CNS; PC-3 prostate; SK-MEL-5 melanoma; UACC-62 melanoma; LOX IMVI melanoma; SK-MEL-28 melanoma; SK-MEL-2 melanoma; EKVX NSCLC; SN12C renal; UO-31 renal; ACHN renal; CAKI-1 renal; A498 renal; CCRF-CEM leukemia; MOLT-4 leukemia; TK-10 renal.
Assay in all cases: NCI-60 one-dose screen, 48 h (100 = growth as untreated, 0 = no growth, -100 = all killed)
Conditions in all cases: 10 µM unless noted

As to `O=c1[nH]nc(-c2ccc(Cl)cc2)cc1Cc1cccc([N+](=O)[O-])c1`, the growth is 105% in the assay on HCT-15 colon; 116% with HT29 colon; 110% in the assay on SNB-75 CNS; 88.5% in the assay with SNB-19 CNS; 92.1% in the assay with U251 CNS; 91.1% with PC-3 prostate. The growth in the assay with SK-MEL-5 melanoma is 79.3%; in the assay with UACC-62 melanoma, 74.3%; in the assay on LOX IMVI melanoma, 93.5%; with SK-MEL-28 melanoma, 109%; with SK-MEL-2 melanoma, 174%; in the assay with EKVX NSCLC it was 39.8%. The growth was 89.1% with SN12C renal; 71.7% in the assay with UO-31 renal; 98.3% with ACHN renal; 80.8% with CAKI-1 renal; 106% in the assay with A498 renal; -7.68% (active) with CCRF-CEM leukemia. Besides, the growth in the assay on MOLT-4 leukemia was 5.84% (active).
`CCNC(=O)c1[nH]cc(-c2ccc(OC)cc2)c1-c1cc(OC)cc(OC)c1`: the growth was 68.6% in the assay with HCT-15 colon; 94.6% with HT29 colon; 67% in the assay with SNB-75 CNS; 84% in the assay with SNB-19 CNS; 98% with U251 CNS; 84.2% with PC-3 prostate. The growth is 61.1% in the assay on SK-MEL-5 melanoma; 48.2% with UACC-62 melanoma; 83.4% in the assay with LOX IMVI melanoma; 87.9% in the assay with SK-MEL-28 melanoma; 98.6% with SK-MEL-2 melanoma; 89.8% in the assay with EKVX NSCLC. Further, the growth is 77.4% in the assay with UO-31 renal; 115% in the assay on TK-10 renal; 67.3% with ACHN renal; 59.9% in the assay with CAKI-1 renal; 91.1% in the assay on A498 renal; 94.5% in the assay on MOLT-4 leukemia.
Consider `FC(F)(F)c1cccc(Nc2ccccc2)c1`, for which the growth in the assay with HCT-15 colon is 99.4%; in the assay with HT29 colon, 105%; with SNB-75 CNS, 94.7%; in the assay with SNB-19 CNS, 98.2%; with U251 CNS it was 97.7%; in the assay on PC-3 prostate it was 102%. Further, the growth is 103% in the assay on SK-MEL-5 melanoma; 96.5% with UACC-62 melanoma; 98.7% in the assay with LOX IMVI melanoma; 102% in the assay with SK-MEL-28 melanoma; 88.7% in the assay on SK-MEL-2 melanoma; 101% in the assay with EKVX NSCLC. Also, the growth is 101% in the assay on SN12C renal; 97.6% in the assay with UO-31 renal; 99.6% with ACHN renal; 97.5% with CAKI-1 renal; 109% with CCRF-CEM leukemia.
Take `CCCCCCCCCCCC(=O)C(CCCCCCCCCC)C(=O)Nc1ccccc1` (centres undefined): the growth with HCT-15 colon was 115%; in the assay on HT29 colon, 94.7%; with SNB-75 CNS, 101%; with SNB-19 CNS, 101%; in the assay on U251 CNS, 99.4%; in the assay on PC-3 prostate it was 92.6%. The growth is 97.9% in the assay with SK-MEL-5 melanoma; 91.5% with UACC-62 melanoma; 93.5% with LOX IMVI melanoma; 108% with SK-MEL-28 melanoma; 98.8% in the assay on SK-MEL-2 melanoma; 108% in the assay on EKVX NSCLC. The growth with SN12C renal was 98.1%; with UO-31 renal, 86.1%; in the assay on ACHN renal, 100%; with CAKI-1 renal it was 97%; with CCRF-CEM leukemia it was 103%; in the assay on MOLT-4 leukemia it was 89.3%.
In the case of `Nc1nc(SN=Nc2ccc(S(N)(=O)=O)cc2)c2[nH]cnc2n1`, the growth with HCT-15 colon is 12.6%; with HT29 colon, 9.84% (active); in the assay with SNB-75 CNS, 5.46% (active); in the assay on SNB-19 CNS it was 103%; with U251 CNS, 42.7%; with PC-3 prostate it was 23.8%. Also, the growth is 46.7% in the assay with SK-MEL-5 melanoma; 0.536% (active) in the assay with UACC-62 melanoma; -9.46% (active) with LOX IMVI melanoma; 15.6% with SK-MEL-28 melanoma; -3.49% (active) with SK-MEL-2 melanoma; 28.6% in the assay on EKVX NSCLC. For the same compound, the growth with UO-31 renal is 22.5%; with TK-10 renal, -9.94% (active); with ACHN renal, 15.9%; in the assay with CAKI-1 renal it was 1.85% (active); in the assay with CCRF-CEM leukemia it was -2.18% (active); in the assay on MOLT-4 leukemia it was -1.6% (active).
Consider `Cc1ccc2[nH]c(=O)cc(-n3nncc3COc3ccc(C=O)cc3)c2c1`, for which the growth in the assay with HCT-15 colon was 102%; in the assay on HT29 colon, 105%; in the assay with SNB-75 CNS, 91.2%; with SNB-19 CNS, 102%; in the assay on U251 CNS it was 102%; in the assay on PC-3 prostate, 97.8%. In addition, the growth with SK-MEL-5 melanoma is 101%; in the assay on UACC-62 melanoma, 93.7%; in the assay with LOX IMVI melanoma it was 99.6%; in the assay on SK-MEL-28 melanoma, 113%; in the assay with SK-MEL-2 melanoma, 101%; with EKVX NSCLC, 103%. Besides, the growth was 106% with SN12C renal; 62.9% in the assay on UO-31 renal; 98.9% in the assay with ACHN renal; 87.8% in the assay on CAKI-1 renal; 117% with A498 renal; 97.9% in the assay with CCRF-CEM leukemia. Also, the growth with MOLT-4 leukemia was 108%.
Take `O=C(CCN1CCCC1)Nc1ccc2c(NCc3ccc(F)cc3)c3ccccc3nc2c1`: the growth in the assay with HCT-15 colon was 14.3%; in the assay on HT29 colon it was 0.774% (active); with SNB-75 CNS, -11% (active); with SNB-19 CNS, 4.86% (active); in the assay with U251 CNS, -39.3% (active); in the assay on PC-3 prostate it was -17% (active). Further, the growth in the assay with SK-MEL-5 melanoma was 30.5%; in the assay with UACC-62 melanoma, 1.75% (active); with LOX IMVI melanoma, -74% (active); with SK-MEL-28 melanoma, 30.5%; in the assay with SK-MEL-2 melanoma, -5.55% (active); with EKVX NSCLC, 14.6%. In addition, the growth in the assay with SN12C renal is -2.56% (active); in the assay with UO-31 renal, 1.44% (active); with ACHN renal it was 5.75% (active); with CAKI-1 renal it was 3.81% (active); in the assay on CCRF-CEM leukemia, -15.2% (active); with MOLT-4 leukemia, -19.8% (active).
With `c1ccc(CCSc2ncnc3nc[nH]c23)cc1`, the growth with HCT-15 colon is 98.2%; with HT29 colon it was 90.6%; in the assay on SNB-75 CNS, 98.7%; in the assay with SNB-19 CNS, 84.8%; in the assay on U251 CNS, 91.1%; with PC-3 prostate, 82.8%. For the same compound, the growth in the assay on SK-MEL-5 melanoma was 85.1%; in the assay on UACC-62 melanoma it was 76.9%; in the assay with LOX IMVI melanoma it was 80.5%; with SK-MEL-28 melanoma, 103%; in the assay with SK-MEL-2 melanoma, 53.6%; in the assay with EKVX NSCLC, 73.4%. Further, the growth is 84.4% in the assay with UO-31 renal; 122% in the assay on TK-10 renal; 90.7% in the assay on ACHN renal; 86.7% in the assay with CAKI-1 renal; 86.3% in the assay on A498 renal; 92.6% with CCRF-CEM leukemia. In the assay with MOLT-4 leukemia, the growth was 92.4%.
For the compound `CCCC/C(=N\N=C(N)N)c1ccc(F)cc1`, the growth with HCT-15 colon is 23.4%; in the assay on HT29 colon it was 1.87% (active); in the assay with SNB-75 CNS it was -1.82% (active); in the assay on SNB-19 CNS, 41.6%; in the assay on U251 CNS, 32.1%; with PC-3 prostate it was 26.3%. The growth was 2.87% (active) in the assay on SK-MEL-5 melanoma; 45.3% with UACC-62 melanoma; 26.5% in the assay on LOX IMVI melanoma; 54% in the assay with SK-MEL-28 melanoma; 1.07% (active) in the assay with SK-MEL-2 melanoma; 44.5% in the assay on EKVX NSCLC. Further, the growth in the assay with UO-31 renal is 45.3%; in the assay with TK-10 renal, 50.7%; in the assay with ACHN renal, 43.6%; with CAKI-1 renal, 29.5%; in the assay with CCRF-CEM leukemia it was 26.3%; with MOLT-4 leukemia it was 32.4%.
